The supplement of paper PMC3334620
In all, about 33,000 sequences were measured (“E-score (-0.5 to 0.5)”: median about -0.053, highest 2% from about 0.37 on). What follows is part of a selection rich in the highest values, with near analogues and random picks from the rest.

What follows are sequences tested against Hap1 (UniProt P0CE41) (assay: PBM E-score (8-mer binding enrichment) (E-score (-0.5 to 0.5)); higher = stronger / more preferred TF binding). Details: protein concentration: 200 nM; construct: GST-DNA-binding domain.
Sequence of UniProt P0CE41 (P0CE41 whole entry, the tested form may be a part): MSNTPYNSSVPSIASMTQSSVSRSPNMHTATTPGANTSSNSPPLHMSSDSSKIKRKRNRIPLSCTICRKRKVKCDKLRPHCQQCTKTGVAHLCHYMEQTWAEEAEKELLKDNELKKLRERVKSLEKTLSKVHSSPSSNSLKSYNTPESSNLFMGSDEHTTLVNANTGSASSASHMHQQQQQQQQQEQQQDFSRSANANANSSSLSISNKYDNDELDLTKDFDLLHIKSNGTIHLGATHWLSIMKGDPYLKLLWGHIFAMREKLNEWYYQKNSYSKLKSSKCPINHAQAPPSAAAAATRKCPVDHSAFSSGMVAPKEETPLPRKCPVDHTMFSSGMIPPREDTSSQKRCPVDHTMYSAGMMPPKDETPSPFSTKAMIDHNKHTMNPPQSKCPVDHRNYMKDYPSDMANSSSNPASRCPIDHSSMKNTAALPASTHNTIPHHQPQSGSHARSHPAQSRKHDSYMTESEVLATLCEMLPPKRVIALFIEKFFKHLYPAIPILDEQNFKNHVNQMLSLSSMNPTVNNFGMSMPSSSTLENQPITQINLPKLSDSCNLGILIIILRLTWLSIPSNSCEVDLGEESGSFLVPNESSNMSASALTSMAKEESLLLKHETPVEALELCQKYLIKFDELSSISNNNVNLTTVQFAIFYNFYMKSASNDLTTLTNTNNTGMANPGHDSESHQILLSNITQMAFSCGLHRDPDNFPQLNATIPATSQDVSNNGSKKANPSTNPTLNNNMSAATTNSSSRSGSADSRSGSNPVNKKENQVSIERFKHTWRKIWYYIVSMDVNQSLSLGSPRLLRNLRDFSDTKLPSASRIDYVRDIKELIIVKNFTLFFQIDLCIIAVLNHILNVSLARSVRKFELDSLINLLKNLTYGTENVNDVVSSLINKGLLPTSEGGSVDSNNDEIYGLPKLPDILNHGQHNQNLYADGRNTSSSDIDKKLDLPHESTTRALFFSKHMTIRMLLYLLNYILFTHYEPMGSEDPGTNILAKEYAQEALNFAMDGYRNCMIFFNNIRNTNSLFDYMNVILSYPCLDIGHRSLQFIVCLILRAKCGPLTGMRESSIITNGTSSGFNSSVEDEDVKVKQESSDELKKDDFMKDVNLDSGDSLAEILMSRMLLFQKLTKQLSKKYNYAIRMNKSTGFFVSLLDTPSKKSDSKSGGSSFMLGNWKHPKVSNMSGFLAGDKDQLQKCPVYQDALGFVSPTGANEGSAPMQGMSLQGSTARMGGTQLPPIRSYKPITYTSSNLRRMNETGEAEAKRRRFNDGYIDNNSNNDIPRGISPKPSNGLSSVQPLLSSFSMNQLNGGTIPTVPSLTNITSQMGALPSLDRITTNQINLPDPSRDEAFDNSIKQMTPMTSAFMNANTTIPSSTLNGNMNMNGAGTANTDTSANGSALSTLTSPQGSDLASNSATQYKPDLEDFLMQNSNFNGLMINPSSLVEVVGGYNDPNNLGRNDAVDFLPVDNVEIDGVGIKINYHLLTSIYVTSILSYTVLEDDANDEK
Outline: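 Universal all-10-mer Agilent arrays, double-stranded by primer extension on fresh or once-stripped slides, were probed with about 100-200 nM GST-tagged yeast transcription factors made by PURExpress. Fluorescent anti-GST detected bound protein, and masliner normalised the scans. E-scores from the Universal PBM Analysis Suite were given to each ungapped eight-base word pooled with its reverse complement.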

Row | Sequence | PBM E-score
1 | AATTCGGC | 0.131
2 | ATCTCCCG | 0.263
3 | AAAATCCC | 0.0176
4 | GTCCCGGA | 0.343
5 | ACGGATAG | 0.11
6 | AGGTCGCA | 0.101
7 | AAGCTCCT | -0.0999
8 | GCCAATAA | -0.0084
9 | GATGAGCA | -0.0729
10 | CCACTGGG | -0.145
11 | AATGGGCC | 0.0191
12 | GGGCGATA | 0.179
13 | GAACGGAA | 0.282
14 | CAGCTCCG | 0.299
15 | AAAGCCTG | -0.184
16 | CCCCGGAG | 0.393
17 | GCCCGGAC | 0.401
18 | AGCCGAAA | 0.329
19 | CTTCCCGA | 0.143
20 | GGTTCCGA | 0.279
21 | AACCAGCG | 0.0362
22 | GCTTAACC | -0.0526
23 | AAAGGCGC | -0.0167
24 | CCGAAAAA | 0.398
25 | AACACCTG | -0.0827

Row | Sequence | PBM E-score
26 | AACGACCC | 0.00262
27 | ACATCTCC | 0.283
28 | ACGCCCGT | 0.251
29 | GTGTCCCA | 0.0086
30 | TCCCGAGA | 0.261
31 | AAGCAGCT | -0.114
32 | ATCTCTTC | -0.0222
33 | AGATTCGA | -0.117
34 | CACAATGC | -0.0342
35 | AACTAACA | -0.0716
36 | CGATCGGC | 0.312
37 | AAATCCTG | -0.118
38 | CCTCCTCA | -0.13
39 | GCCAGAGA | -0.227
40 | CAATCCGA | 0.241
41 | GGGTCATA | -0.00686
42 | TCTCCAGA | -0.0567
43 | AGGTATTA | 0.0089
44 | ACTCCGGG | 0.39
45 | TGGATAAA | -0.0137
46 | CCTTGTCA | -0.311
47 | ATCGGGTA | 0.283
48 | ATCTCCCC | 0.0474
49 | ATCACGGA | 0.352
50 | CCTGAGCA | -0.151

Row | Sequence | PBM E-score
51 | TCCCGGGA | 0.392
52 | CAGGTATC | 0.0262
53 | AAAGAAGA | -0.0993
54 | GCACAGAC | 0.0195
55 | ACCGGACG | 0.421
56 | ACCACAGC | -0.127
57 | ATTCCCTC | -0.083
58 | AAGAAACA | 0.00593
59 | GAGTCGCC | -0.0011
60 | GGTCCGAC | 0.392
61 | GACTGTAC | -0.171
62 | ACGAGCGC | -0.00987
63 | TCCGAGAA | 0.381
64 | GGGACATA | 0.0939
65 | ATGAAGCG | -0.208
66 | CCGGAGAA | 0.428
67 | AGGGCGTA | -0.137
68 | CCCTCCGA | 0.253
69 | GGGGAGGA | 0.093
70 | CCGGTGTC | 0.301
71 | ACCGGTAG | 0.228
72 | CGGATCCA | 0.318
73 | ACCCGGTC | 0.222
74 | GCCGGACC | 0.341
75 | GTCCGCAC | 0.237

Row | Sequence | PBM E-score
76 | CGCTCGGA | 0.404
77 | ACCGACGT | 0.185
78 | ACTTCTAC | -0.119
79 | CGGAACTA | 0.436
80 | AATCCGGG | 0.409
81 | ACGATAAC | 0.0651
82 | GTTTCCAA | -0.238
83 | ATCCCCCG | 0.366
84 | CACCGGCC | 0.313
85 | AACCGGAA | 0.337
86 | CGGAGAAG | 0.378
87 | CGGAGCGC | 0.258
88 | AGGTCCGA | 0.404
89 | CAGCTTCC | 0.00993
90 | ACGGAAAG | 0.232
91 | ACTTTATG | -0.17
92 | ATCGGGTG | 0.37
93 | ATCCGGAT | 0.414
94 | ATACCGGC | 0.398
95 | AGCCAGCA | -0.268
96 | AAACCAAG | -0.0855
97 | CGTACCTC | -0.0658
98 | ACCGGACC | 0.397
99 | TCAGCAAA | -0.157
100 | AACCCCCG | 0.262

Row | Sequence | PBM E-score
101 | ATGACCGC | 0.197
102 | CCCGGTAC | 0.296
103 | GTACCGCA | 0.236
104 | AGAGCCGG | 0.263
105 | CTACCAGC | -0.319
106 | GGCCGCTA | 0.225
107 | TGAGCCAA | -0.233
108 | CCGAAATC | 0.401
109 | GTACCGGA | 0.393
110 | CATTTCCC | 0.162
111 | AACGGTCA | 0.246
112 | CTCTGTCA | -0.296
113 | ATCCACGC | -0.239
114 | AGCGCATG | -0.2
115 | GCGATACC | 0.192
116 | AGAGTTAA | -0.105
117 | AACCCGAT | 0.375
118 | TACGGAGA | 0.326
119 | CGCTAGCG | 0.0545
120 | CCTTAGGC | -0.184
121 | ACCGGTAA | 0.406
122 | AGGACGAA | 0.128
123 | TGACCTAA | -0.158
124 | GCGACGGA | 0.258
125 | CTATTTTC | 0.0335

Row | Sequence | PBM E-score
126 | GCGGAAAA | 0.286
127 | TAACGGAA | 0.375
128 | ATGGAAAC | -0.0981
129 | CGGACCCG | 0.387
130 | GGGGGTAC | 0.215
131 | CTCCGCAG | 0.216
132 | ATTCGGAG | 0.299
133 | CGGCCGAG | 0.449
134 | AACACCCT | -0.0622
135 | CTTGGAGA | -0.0528
136 | CTCCGAAG | 0.401
137 | CTTTCCGC | 0.194
138 | GTCGGAAA | 0.361
139 | CAGCCGAG | 0.238
140 | CCCACCGC | 0.153
141 | ATTCCCCG | 0.286
142 | GGCGCCGA | 0.313
143 | ATACTCCG | 0.407
144 | ATCGGCGA | 0.357
145 | GAAAGAGC | -0.138
146 | AACCCCCA | -0.217
147 | AGCCGGCA | 0.334
148 | ATCCCAAG | -0.0728
149 | AACGGACA | 0.369
150 | GGCCGGCC | 0.367

Row | Sequence | PBM E-score
151 | GACCGGAC | 0.41
152 | ATCCGAAC | 0.355
153 | AGGGGTTA | -0.0702
154 | AAGCTAGC | -0.0783
155 | AGGGATAC | -0.181
156 | CCGCGGAC | 0.383
157 | AGCAGCTG | -0.167
158 | CATTTCCG | 0.352
159 | ACCCGGGC | 0.368
160 | GGGGCTCA | -0.167
161 | ACCCCCGA | 0.371
162 | CGTCCGGA | 0.443
163 | AGGCCCGA | 0.279
164 | AGCCAAGA | -0.26
165 | TATCCGCA | 0.253
166 | ACGATAGC | 0.0603
167 | CGAGTACG | 0.0449
168 | CGCCATAA | -0.0284
169 | AGAGTAGA | 0.0496
170 | CTCCGAGA | 0.376
171 | CCGTCAAA | 0.114
172 | ATCCGAGG | 0.39
